Values joined by “and” are separate entries in the source; they are usually repeats but may differ in a detail not shown here. Equal values may be shown once. A structure can be active in one record and inactive in another. Active and inactive are the calls of the source. How the source made its calls: active means hit-call score of the fitted dose curve at least 0.9, where 1 is the maximum; inactive means score below 0.9.
How the values were obtained:
[1] = read-out: Tissue plasminogen activator (tPA), PLAT (gene 5327); assay: BSK_BF4T_tPA: BioMAP Diversity Plus: BF4T Assay for Tissue plasminogen activator (tPA) Biomarker Activity (AID 2284272); settings: primary human bronchial epithelial cells with fibroblasts
In short: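 tPA level quantified by ELISA at 24 h post-treatment in bronchial epithelial/dermal fibroblast co-cultures, gain of signal scored against DMSO baseline. Parallel cultures stained with 0.1% SRB (560 nm) to flag overt cytotoxicity.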

[2] = read-out: Plasminogen Activator Inhibitor-1 (PAI1), SERPINE1 (gene 5054); assay: BSK_BF4T_PAI1: BioMAP Diversity Plus: BF4T Assay for Plasminogen Activator Inhibitor-1 (PAI1) Biomarker Activity (AID 2284273); settings: primary human bronchial epithelial cells with fibroblasts
In short: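 Co-culture of human bronchial epithelial cells and dermal fibroblasts exposed to compound for 24 h. PAI-1 measured by ELISA; activity fitted in positive direction versus DMSO. Parallel SRB staining assessed overt cytotoxicity.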

[3] = BSK_BF4T_SRB: Viability Assessment in the BioMAP Diversity Plus: BF4T Assay (AID 2284274); settings: primary human bronchial epithelial cells with fibroblasts
In short: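 Co-culture of human bronchial epithelial cells and dermal fibroblasts (BioMAP BF4T) exposed 24 h. Total protein by sulforhodamine B staining (0.1% SRB after 10% TCA fixation, 560 nm) in parallel cultures; fitted vs DMSO.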

[4] = read-out: Interleukin-8 (IL8), CXCL8 (gene 3576); assay: BSK_IMphg_IL8: BioMAP Diversity Plus: IMphg Assay for Interleukin-8 (IL8) Biomarker Activity (AID 2284277); settings: primary human endothelial cells with macrophages
In short: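 Co-culture of human venular endothelial cells and macrophages exposed to chemicals for 24 h; IL-8 quantified by ELISA and compared against the DMSO baseline, with SRB total-protein staining in parallel cultures for cytotoxicity.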

[5] = read-out: Intercellular Adhesion Molecule 1 (ICAM1), ICAM1 (gene 3383); assay: BSK_BE3C_ICAM1: BioMAP Diversity Plus: BE3C Assay for Intercellular Adhesion Molecule 1 (ICAM1) Biomarker Activity (AID 2284278); settings: primary human bronchial epithelial cells;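 further: cell-surface ICAM-1 protein level quantified by ELISA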
In short: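 Primary human bronchial epithelial cells in BE3C system, 24 h after chemical dosing; cell-surface ICAM-1 measured by ELISA relative to DMSO. Parallel SRB staining (0.1% SRB after 10% TCA fixation, read at 560 nm) assessed cytotoxicity.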

[6] = read-out: Interferon-inducible T-cell alpha chemoattractant (ITAC), CXCL11 (gene 6373); assay: BSK_BE3C_ITAC: BioMAP Diversity Plus: BE3C Assay for Interferon-inducible T-cell alpha chemoattractant (ITAC) Biomarker Activity (AID 2284279); settings: primary human bronchial epithelial cells
In short: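 ELISA read-out of I-TAC after 24 h chemical dosing of human lung primary bronchial epithelial cells; gain-of-signal fit vs DMSO baseline. Parallel SRB total-protein staining (0.1% SRB, 10% TCA fixation, 560 nm) assessed cytotoxicity.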

[7] = read-out: Epidermal growth factor receptor (EGFR), EGFR (gene 1956); assay: BSK_BE3C_EGFR: BioMAP Diversity Plus: BE3C Assay for Epidermal growth factor receptor (EGFR) Biomarker Activity (AID 2284281); settings: primary human bronchial epithelial cells
In short: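 Primary human lung bronchial epithelial cells; compound, 24 h; EGFR measured by ELISA; positive-direction fit vs DMSO baseline.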

KRT18 (gene 3875) = assay: BSK_BE3C_Keratin818: BioMAP Diversity Plus: BE3C Assay for Keratin 818 Biomarker Activity (AID 2284282); settings: primary human bronchial epithelial cells
In short: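 Primary human bronchial epithelial cells treated 24 h; Keratin 8/18 quantified by ELISA, fit relative to DMSO. Cytotoxicity tracked in parallel cultures by sulforhodamine B total-protein staining.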

[8] = read-out: Matrix Metallopeptidase 9 (MMP9), MMP9 (gene 4318); assay: BSK_BE3C_MMP9: BioMAP Diversity Plus: BE3C Assay for Matrix Metallopeptidase 9 (MMP9) Biomarker Activity (AID 2284283); settings: primary human bronchial epithelial cells
In short: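 Cells were dosed, incubated 24 h, then assayed for MMP-9 by ELISA; activity was fitted upward against DMSO. The system used human lung primary bronchial epithelial cells, with SRB total-protein staining run alongside for cytotoxicity.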

[9] = read-out: Plasminogen activator inhibitor-1 (PAI1), SERPINE1 (gene 5054); assay: BSK_CASM3C_PAI1: BioMAP Diversity Plus: CASM3C Assay for Plasminogen activator inhibitor-1 (PAI1) Biomarker Activity (AID 2284284); settings: primary human coronary artery smooth muscle cells;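 further: PAI-1 protein level measured by ELISA 24 h after dosing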

SMILES	outcome [1]	outcome [2]	outcome [3]	AC50 [4]	outcome [5]	AC50 [6]	outcome [7]	outcome (KRT18 (gene 3875))	outcome [8]	outcome [9]	outcome [4]	outcome [6]	AC50 [1]	AC50 [2]	AC50 [8]
COC(=O)C(F)(F)C(F)(F)OC(F)(C(F)(F)F)C(F)(F)OC(F)=C(F)F (stereo unspecified)	inactive	inactive	inactive	1.61 µM (active) and 1.92 µM (active)	inactive	3.93 µM (active) and 4.84 µM (active)	inactive	inactive	inactive	inactive	–	–	–	–	–
O=C(O)C(F)(F)OC(F)(F)C(F)(F)OC(F)(F)C(=O)O	inactive	inactive	inactive	–	inactive	–	inactive	inactive	inactive	inactive	inactive	inactive	–	–	–
OCC(F)(F)OC(F)(F)C(F)(F)OC(F)(F)C(F)(F)OC(F)(F)CO	–	inactive	inactive	–	inactive	30 µM (active)	inactive	inactive	inactive	inactive	inactive	inactive	30 µM (active) and 24 µM (active)	–	–
OCC(F)(F)OC(F)(F)C(F)(F)OC(F)(F)CO	inactive	inactive	inactive	–	inactive	–	inactive	inactive	inactive	inactive	inactive	inactive	–	–	–
O=C(O)C(F)(F)OC(F)(F)C(F)(F)OC(F)(F)F	inactive	inactive	inactive	22 µM (active)	inactive	–	inactive	inactive	inactive	inactive	inactive	inactive	–	–	–
NC(=O)C(F)(F)C(F)(F)F	inactive	inactive	inactive	–	inactive	–	inactive	inactive	inactive	inactive	inactive	inactive	–	–	–
O=S(=O)(F)C(F)(F)C(F)(F)C(F)(F)C(F)(F)C(F)(F)C(F)(F)C(F)(F)C(F)(F)F	inactive	inactive	inactive	–	inactive	–	inactive	inactive	inactive	inactive	inactive	inactive	–	–	–
CC(O)C(F)(F)C(F)(F)F (stereo unspecified)	inactive	inactive	inactive	–	inactive	–	inactive	inactive	inactive	inactive	inactive	inactive	–	–	–
OCC(F)(F)OC(F)(F)C(F)(F)OC(F)(F)C(F)(F)OC(F)(F)F	inactive	inactive	inactive	–	inactive	–	inactive	inactive	inactive	inactive	inactive	inactive	–	25.6 µM (active)	–
C=CC(=O)OCC(F)(F)C(F)F	–	inactive	inactive	–	inactive	–	inactive	inactive	inactive	inactive	inactive	inactive	30 µM (active) and 29.3 µM (active)	–	–
O=C(O)C=CC(F)(C(F)(F)F)C(F)(F)F	inactive	inactive	inactive	–	inactive	–	inactive	inactive	inactive	inactive	inactive	inactive	–	–	–
O=C(O)C(F)(F)C(F)(F)C(=O)O	inactive	inactive	inactive	–	inactive	–	inactive	inactive	inactive	inactive	inactive	inactive	–	–	–
COP(=O)(CCC(=O)NCO)OC	–	–	–	–	inactive	–	inactive	inactive	inactive	inactive	–	inactive	–	–	–
O=C(O)C(F)(OC(F)(F)C(F)(F)C(F)(F)F)C(F)(F)F (stereo unspecified)	inactive	inactive	inactive	5.95 µM (active)	inactive	–	inactive	inactive	inactive	inactive	inactive	inactive	–	–	1.45 µM (active)
FC(F)(F)C(F)(C(F)(F)F)C(F)(F)C(F)(F)CC1CO1 (stereo unspecified)	inactive	inactive	inactive	–	inactive	–	inactive	inactive	inactive	inactive	inactive	inactive	–	–	–

From PubChem BioAssay (EPA / NIEHS)
